These results are taken from PubChem BioAssay AID492956 (The Scripps Research Institute Molecular Screening Center, 2010).

About 3,300 (0.97%) of roughly 340,000 compounds were called active. This excerpt belongs to a sample that is enriched for actives. Unmarked numbers belong to inactive results.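 How the source made its calls: active means inhibition above the mean over all tested compounds plus 3 SD (cut at about 30% in these data); inactive means the rest.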

The target in the assay is Platelet-activating factor acetylhydrolase 2, cytoplasmic (Homo sapiens) (UniProt Q99487). In words: inhibition of cytoplasmic PAF acetylhydrolase 2 – biochemical, fluorescence polarization, human, primary screen (AID 492956).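 Further: inhibitors block probe labeling of enzyme so polarization drops; 0% = enzyme with DMSO and 100% = wells lacking PAFAH2 protein.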 The note with it: recombinant PAFAH2, FP-rhodamine activity probe, at 3.39 µM, hits give high values.
On to `O=C(COC(=O)C12CC3CC(CC(O)(C3)C1)C2)NC12CC3CC(CC(C3)C1)C2`, for which the inhibition was 75.8% (active).

Regarding `COc1ccccc1CNC(=O)COc1ccc(C)nc1[N+](=O)[O-]`, the inhibition was 4.79%. Under `O=C(COC(=O)CNC(=O)c1ccccc1F)NCC(F)(F)F` stands 1.7%.

For the molecule `O=C1N(c2ccccc2)C(=Nc2ccccc2)SC12CC2`, the inhibition was -1.71%. Under `O=c1cc(O)c(-c2cccc(C(F)(F)F)c2)c(Cl)[nH]1` stands -1.33%; under `Cc1cc(C)n(CCNCc2c(C(=O)N3C[C@@H](C)O[C@@H](C)C3)nc3ccc(Cl)cn23)n1`, 0.53%; under `CCOc1ccc(NC(=O)c2ccc(NC(=O)COC(=O)c3ccc(NC(=O)CC#N)cc3)cc2)cc1`, -53.2%. Under `O=C1COc2ccc(C(=O)COC(=O)CCOc3ccccc3)cc2N1` stands 0.36%; under `CC(=O)c1nn(-c2ccc(C)cc2)cc1C(=O)c1cccc(Br)c1`, 1.51%; under `CCCCN1C(=O)CCC(C(=O)O)C1c1ccc(OC)cc1` (configuration not stated), -2.61%.

`Cc1ccc(F)cc1S(=O)(=O)Nc1cccc(C(=O)N2CCCC(C(N)=O)C2)c1` (configuration not stated): the inhibition was 45.3% (active). Under `Cc1cc(=O)oc2c3c(cc(OCC(=O)NCCC(=O)N[C@@H](C)C(=O)O)c12)OC(C)(C)CC3` stands 6.3%; under `COc1ccccc1-n1ccnc(SCC(=O)NC2CCCCC2)c1=O`, -2.23%. Under `Cc1cnc(NC(=O)CSc2c(Cl)cccc2Cl)s1` stands 38.4% (active); under `COc1cc(C(=O)OCC(=O)NC(C)CCc2ccccc2)cc(OC)c1OC` (configuration not stated), 5.21%; under `CC(C)(C)c1ccccc1NC(=O)CN1C(=O)NC2(CCCC2)C1=O`, -2.59%. Under `Cc1ccc(S(=O)(=O)NCC(=O)N2CCOCCOCCOCCOCC2)cc1` stands -0.46%; under `N/C(Cc1ccc([N+](=O)[O-])cc1)=N\OC(=O)C1CCCCC1`, 18.1%; under `COc1cc(OC)cc(C(=O)NC(=S)N2CCN(c3ccc(C(F)(F)F)cc3[N+](=O)[O-])CC2)c1`, 7.31%. For `CC(=O)NC(CC(=O)Nc1nccs1)c1ccccc1` (configuration not stated), the inhibition was 0.3%.

For the molecule `O=C(/C=C/c1cccs1)c1cc(Cl)ccc1OC(=O)N1CCOCC1`, the inhibition was 72.8% (active). Then `O=C(COC(=O)/C=C/c1cccc(Cl)c1)NCc1cccs1`, with 37% (active); and `COc1ccccc1OCCCC(=O)Nc1ccc2c(c1)OCCO2`, with -0.62%. Then `NNC(=O)C1CC(O)CN1S(=O)(=O)c1ccc(Cl)cc1` (configuration not stated), with -7.58%; and `Cc1ccsc1C(=O)OCC(=O)Nc1cccc(F)c1`, with 90.7% (active). Then `CCC1C(C#N)=C(SC)NC2=C1C(=O)CC(C)(C)C2` (configuration not stated), with -6.12%; and `O=C(Oc1cccc(C(=S)N2CCOCC2)c1)c1cccc(Cl)c1`, with 5.91%.

With `O=C(ON=C1CCN(S(=O)(=O)c2ccccc2)CC1)c1ccc(Cl)cc1`, the inhibition is 86.6% (active). With `COC(=O)c1ccc(S(=O)(=O)N2CCc3ccccc3C2)cc1`, the inhibition was -2.2%. Then `O=C(COC(=O)/C=C/c1cccs1)NC1CCCCC1`, with 80.5% (active). For `COc1ccc(-c2nc3c(s2)CCc2onc(-c4ccc(Br)cc4)c2-3)cc1`, the inhibition was -1.79%. Under `O=C(COc1ccccc1)Nc1ccc(F)cc1` stands -4.21%; under `COc1ccc(C(=O)C2CCCN(C(=O)c3cc4nc(C)cc(C)n4n3)C2)cc1F` (configuration not stated), -3.28%. Under `O=[N+]([O-])c1ccc(C=Nc2ccc(Cl)cc2Cl)s1` stands 63.8% (active); under `O=C(OCC(=O)c1cccs1)C1=COCCO1`, 17.6%.

Turning to `COc1ccc(S(=O)(=O)N2CCOCC2)cc1NC(=O)CSc1ncnc2ccccc12`, the inhibition was 0.39%.

With `Cc1cc(-c2nnc(SCC(=O)Nc3ccc(S(N)(=O)=O)cc3)n2N)n[nH]1`, the inhibition was -4.23%. Then `O=C(COC(=O)/C=C/c1ccc(OC(F)F)cc1)NC1CCCCC1`, with 59.9% (active); and `O=C(OCCOc1ccccc1F)c1cc(S(=O)(=O)N2CCOCC2)ccc1F`, with -1.58%. `COc1cc(C(=O)NN(CCC#N)C2=NS(=O)(=O)c3ccccc32)cc(OC)c1OC`: the inhibition is 4.52%.

Consider `C=CCn1cnc2scc(-c3ccccc3)c2c1=O`, for which the inhibition is -1.85%. Under `CCOc1cc(-c2conc2N)cc(OCC)c1OCC` stands -0.29%; under `Cn1c(=O)c2c(ncn2CC(=O)N/N=C/c2cn[nH]c2-c2ccc(F)cc2)n(C)c1=O`, 3.66%; under `COc1ccc(/C=C/C(=O)OCC(=O)NC2CCCCCC2)cc1OC`, 87.4% (active).

As to `COc1ccc(O)c(C(=O)c2cnc3onc(C(C)C)c3c2)c1`, the inhibition was -6.85%. Then `COCc1c(C(=O)OCc2c(C)noc2C)oc2ccccc12`, with -5.34%. Then `C=CCNC(=O)/C=C/c1ccc(C(C)C)cc1`, with 10%; and `CCC(C)NC(=O)C1CCCN(C(=O)NC2CCCCC2)C1` (configuration not stated), with 10.5%. Under `O=C(COC(=O)c1c2c(nc3ccccc13)CCCC2)c1ccc(Br)s1` stands -8.93%; under `N/C(=N\OS(=O)(=O)c1cccc([N+](=O)[O-])c1)c1ccncc1`, -0.37%.

Regarding `Cc1ccc(Cl)cc1NC(=O)COC(=O)C1CCCCC1`, the inhibition is 37.4% (active). Then `CCOC(=O)C1=C(N)N(c2ccc(C)cc2)C2=C(C(=O)CCC2)C1c1cccs1` (configuration not stated), with 11%; and `Cc1ccc(C)c(N2CCN(C(=O)CCc3nc4ccccc4[nH]3)CC2)c1`, with 2.85%. Under `COc1ccc(S(=O)(=O)N2CCOCC2)cc1NC(=O)c1ccc(OCC(C)C)c(OC)c1` stands 4.28%; under `O=C(Nc1ccc(-c2cscn2)cc1)C1CCCN(Cc2ccc(CO)o2)C1` (configuration not stated), -10.4%; under `Cc1cccc(NC(=O)/C=C/c2ccc3c(c2)OCO3)n1`, 0.78%.

For `CCOc1ccccc1OCC(=O)Nc1ccccc1C(=O)NC1CC1`, the inhibition was 2.58%.

The inhibition is the change of the read-out against control, counted positive when it falls.
